Records with an inconclusive call do not appear. Where a call stands in place of a potency, no number is given. A number with no mark means an inactive call. Active and inactive are the calls of the source. Calls come from the whole dose curve; as a rule, active = well fitted cell-killing curve with a large enough effect; inconclusive = small, poorly fitted or top-dose-only effect, or effect the other way; inactive = flat fitted curve, though single readings scatter.
Potency is the fitted concentration of half-maximal effect.

The test system of the assay is Tov112D. Put plainly: Primary qHTS to identify gynecologic anti-cancer compounds using libraries of approved drugs and bioactive compounds (AID 1345084). Note: nearly all actives have a fitted effect of over 55% in size. The following applies: Gynecologic cancer cell panel viability, ATPlite luminescence, 48 h; series mostly up to 57.5 µM. The method, boiled down:
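48 h compound exposure at 37 C, 5% CO2; five-point qHTS. ATPlite luminescence readout of cell ATP.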
In general terms: qHTS replaces the single test concentration by a dilution series.
Take `O=C(Nc1ccc(-c2ccnc(Nc3ccc(N4CCOCC4)cc3)n2)cc1)C1CCCN1` (configuration not stated): the Potency entry was “inactive”.

Take `C=C1C(=O)OC2/C=C(\C)CC/C=C(\C=O)C(OC)C(OC(=O)C(C)CC)C12` (configuration not stated): the Potency result was “inactive”.

Consider `C=C1C(=O)O[C@@H]2C[C@H](C)[C@@H]3CC(=O)[C@H](O)[C@@]3(C)C[C@H]12`, for which the Potency entry was “inactive”.

Turning to `COc1cc2c(cc1OC(C)C)[C@H](c1ccc(Cl)cc1)N(c1ccc(N(C)CC3CCC(N4CCN(C)C(=O)C4)CC3)cc1)C(=O)C2` (some centres not stated), the Potency entry was “inactive”.

For `CO[C@H]1C[C@@H]2CC[C@@H](C)[C@@](O)(O2)C(=O)C(=O)N2CCCC[C@H]2C(=O)O[C@H]([C@@H](C)C[C@@H]2CC[C@@H](O)[C@H](OC)C2)CC(=O)[C@H](C)/C=C(\C)[C@@H](O)[C@@H](OC)C(=O)[C@H](C)C[C@H](C)/C=C/C=C/C=C/1C`, the Potency result was “inactive”.

`O=C(c1ccccc1)c1c(O)cc(O)cc1O[C@@H]1O[C@H](CO)[C@@H](O)[C@H](O)[C@H]1O`: the Potency was 11.2 µM (active).

Regarding `CC(C)S(=O)(=O)Nc1ccc(F)c(C(=O)c2c[nH]c3ncc(-c4cccnc4)cc23)c1F`, the Potency result is “inactive”.

On to `C=C1C(=O)O[C@@H]2/C=C(\C)CC/C=C(/C=O)[C@H](OC)[C@@H](OC(=O)C(C)C)[C@@H]12`, for which the Potency result was “inactive”.

`C=C1C(=O)O[C@@H]2/C=C(/C)[C@@H](OC(C)=O)C/C=C(\C)C[C@@H](OC(=O)/C(=C/CO)CO)[C@@H]12`: the Potency entry was “inactive”.

Consider `Cn1sc(=O)n(Cc2ccccc2)c1=O`, for which the Potency entry is “inactive”.

With `c1ccc(-c2ccc(CNc3nc(-c4ccccn4)nnc3-c3ccccc3)cc2)cc1`, the Potency is 11.2 µM (active).

For `C=C1C(=O)O[C@@H]2/C=C(\C)CC/C=C(\C)CC[C@@H]12`, the Potency entry was “inactive”.

For `C=C1C(=O)OC2CC(C)C(CCC(C)=O)=CCC12` (configuration not stated), the Potency result was “inactive”.

With `C=C(C(=O)O[C@H]1C/C(C)=C/CC/C(CO)=C/[C@H]2OC(=O)C(=C)[C@H]12)C(O)CO` (some centres not stated), the Potency result is “inactive”.

In the case of `CC(=O)O[C@@H]1[C@H](O[C@@H]2O[C@@H](CO)[C@H](O)[C@H]2O)[C@@H](O[C@@H]2O[C@@H](C)[C@H](O[C@@H]3OC[C@@H](O)[C@H](O)[C@H]3O)[C@@H](O)[C@H]2O)[C@H](OC(=O)[C@]23CCC(C)(C)C[C@H]2C2=CCC4[C@@]5(C)CC[C@H](O[C@@H]6O[C@H](C(=O)O)[C@@H](O)[C@H](O)[C@H]6O[C@@H]6O[C@H](CO)[C@H](O)[C@H](O)[C@H]6O)[C@@](C)(C=O)C5CC[C@@]4(C)[C@]2(C)C[C@H]3O)O[C@@H]1C` (some centres not stated), the activity change, negative = cytotoxicity is -3.22% [at 6.55 µM].

`CCn1c(=O)c(-c2ccc(-c3cncs3)cc2Cl)cc2cnc(Nc3ccc(N4CCN(C)CC4)cc3)nc21`: the Potency entry was “inactive”.

`C=C(C)Cn1c(SCC(=O)c2cccs2)nc2sc3c(c2c1=O)CCCC3`: the Potency entry was “inactive”.

As for `C=C1C(=O)OC2C1CCC1(C)C(O)CC=C(C)C21` (configuration not stated), the Potency entry was “inactive”.

Regarding `C/C=C(\C)C(=O)O[C@H]1C=CC(=O)O[C@H]1/C=C/[C@@H](O)[C@H](C)O`, the Potency entry was “inactive”.

In the case of `C=CC(=O)Nc1cccc(Nc2nc(Nc3ccc(OCCOC)cc3)ncc2F)c1`, the Potency was 4.47 µM (active).

With `COc1cc(N2CCC(O)CC2)ccc1Nc1nc(Nc2ccccc2S(=O)(=O)C(C)C)c2[nH]cnc2n1`, the Potency entry is “inactive”.

In the case of `CC1CC(=O)C2=C(C1)C1OC1C1(O)C2C(=O)c2cccc(O)c2C1O` (configuration not stated), the Potency is 0.0891 µM (active).

With `CC1OC2OC(=O)C3(C)CC4C5(CO5)C5=CC(=O)OC(C)(C)C5=CC(=O)C4(C)C(C1=O)C23` (configuration not stated), the Potency result was “inactive”.

For the molecule `C=C1CC2OC(=O)C(COC)C2C(OC(=O)/C(C)=C\C)CC2(C)OC1=CC2=O` (configuration not stated), the Potency entry is “inactive”.

As to `CN(C)c1cccc(Oc2cnc(Nc3cccc(O)c3)nc2)c1`, the Potency entry was “inactive”.

`Cc1c[nH]c2ncnc(N3CCC(CN)(C(=O)Nc4cccc(OC(=O)N(C)C)c4)CC3)c12`: the Potency result was “inactive”.

For `C/C(=C\Cc1c(O)c(Cl)c(C)c(C=O)c1O)CC/C=C(\C)[C@H]1CC(=O)C(C)(C)O1`, the Potency result was “inactive”.

For the origin of these results see PubChem BioAssay (NCATS).
